In PubChem BioAssay (NCI) one finds growth data, which are given here for twelve compounds.

Test systems include NCI-H226 lung; NCI-H322M lung; HOP-62 NSCLC; NCI-H460 lung; HOP-92 NSCLC; NCI-H522 lung; A549/ATCC NSCLC; 786-0 renal; COLO 205 colon; DU-145 prostate; K-562 leukemia; MALME-3M melanoma; MDA-MB-231 breast; RXF 393 renal; SF-268 CNS; SF-295 CNS; SF-539 CNS; UACC-257 melanoma; M14 melanoma.
Assay in all cases: NCI-60 one-dose screen, 48 h (100 = growth as untreated, 0 = no growth, -100 = all killed)
Common to all, as to settings: 10 µM unless noted

Each structure is given as a SMILES string. About 83,000 compounds went through this panel and 20% of them were active in at least one assay; those are over-represented in the sample as a whole.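 Growth was measured after 48 h exposure to one concentration of compound in 96-well plates. Values under 10 count as active.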 Values without a mark were called inactive. Active and inactive are the calls of the source.

In the case of `O=C1NC(=O)/C(=C/c2ccc3nccc(-c4ccncc4)c3c2)S1`, the growth is -54.5% (active) with NCI-H226 lung; -50.8% (active) in the assay on NCI-H322M lung; -36.1% (active) in the assay with HOP-62 NSCLC; -2.65% (active) in the assay with NCI-H460 lung; -41.1% (active) in the assay on HOP-92 NSCLC; -95.6% (active) in the assay on NCI-H522 lung. For the same compound, the growth is -51.8% (active) in the assay on A549/ATCC NSCLC; -41.6% (active) in the assay with 786-0 renal; -56.6% (active) in the assay on COLO 205 colon; 2.86% (active) in the assay on DU-145 prostate; 5.97% (active) in the assay on K-562 leukemia; -42.7% (active) with MALME-3M melanoma. In addition, the growth in the assay on MDA-MB-231 breast is -13.3% (active); in the assay on RXF 393 renal, -74.2% (active); in the assay on SF-268 CNS, -11.5% (active); with SF-295 CNS, -48.2% (active); in the assay with SF-539 CNS it was -61.5% (active); in the assay on UACC-257 melanoma, -33.5% (active). The growth in the assay with M14 melanoma is -45.5% (active).
As to `O=C(Cn1cncn1)Nc1ccc(-c2nc3ccccc3s2)cc1`, the growth in the assay on NCI-H226 lung was 75%; in the assay with NCI-H322M lung, 101%; with HOP-62 NSCLC, 102%; in the assay with NCI-H460 lung it was 97%; in the assay on HOP-92 NSCLC, 93.5%; in the assay on NCI-H522 lung, 87.5%. The growth is 88.1% with A549/ATCC NSCLC; 95.6% in the assay on 786-0 renal; 107% with COLO 205 colon; 94.5% in the assay on DU-145 prostate; 85.8% in the assay on K-562 leukemia; 100% in the assay on MALME-3M melanoma. Further, the growth is 96.5% with MDA-MB-231 breast; 125% with RXF 393 renal; 97.1% with SF-268 CNS; 91.9% with SF-295 CNS; 108% in the assay with SF-539 CNS; 102% with UACC-257 melanoma. Moreover, in the assay with M14 melanoma, the growth was 111%.
`Cc1nc2cc(-c3nn(C(C)C)c4ncnc(N)c34)ccc2o1`: the growth in the assay with NCI-H226 lung was -20.5% (active); with NCI-H322M lung, -23.2% (active); with HOP-62 NSCLC it was -36.3% (active); in the assay with NCI-H460 lung it was 3.28% (active); with HOP-92 NSCLC, -40.4% (active); with NCI-H522 lung, -11.5% (active). Moreover, the growth with A549/ATCC NSCLC was -29.2% (active); in the assay on 786-0 renal, -29.5% (active); in the assay with COLO 205 colon, -24.9% (active); with DU-145 prostate, 1.98% (active); in the assay on K-562 leukemia, 10.4%; with MALME-3M melanoma, -38.7% (active). The growth in the assay on MDA-MB-231 breast was -9.12% (active); with RXF 393 renal it was -54.3% (active); in the assay on SF-268 CNS, 4.35% (active); in the assay on SF-295 CNS, -53.9% (active); with SF-539 CNS, -61.7% (active); in the assay on UACC-257 melanoma, -45.3% (active). Also, the growth with M14 melanoma was -7.38% (active).
For `COc1ccc(-c2nocc2-c2cc(OC)c(OC)c(OC)c2)cc1`, the growth in the assay with NCI-H322M lung was 44.6%; with HOP-62 NSCLC, 29.6%; with NCI-H460 lung it was 8.8% (active); in the assay on HOP-92 NSCLC, 76%; in the assay on NCI-H522 lung, -5.37% (active); in the assay with A549/ATCC NSCLC, 25.4%. Besides, the growth in the assay on 786-0 renal is 43.9%; with COLO 205 colon, -12.4% (active); in the assay with DU-145 prostate, 15.2%; in the assay on K-562 leukemia, 12.8%; in the assay on MALME-3M melanoma it was 60.3%; in the assay on MDA-MB-231 breast, 25.8%. Moreover, the growth in the assay with SF-268 CNS was 39%; with SF-295 CNS, -4.64% (active); in the assay on SF-539 CNS, 2.52% (active); in the assay on M14 melanoma, 3.03% (active).
`CCOC(=O)C1=C(C)NC(=O)NC1c1cc(=O)oc2ccc(C)cc12` (stereo not given): the growth in the assay with NCI-H226 lung was 93.4%; in the assay on NCI-H322M lung, 98.6%; with HOP-62 NSCLC, 105%; with NCI-H460 lung it was 108%; with HOP-92 NSCLC, 95.6%; in the assay with NCI-H522 lung, 81.5%. The growth in the assay on A549/ATCC NSCLC was 97.6%; with 786-0 renal, 102%; in the assay with COLO 205 colon it was 105%; in the assay with DU-145 prostate it was 104%; in the assay with K-562 leukemia, 103%; with MALME-3M melanoma, 99%. The growth in the assay with MDA-MB-231 breast was 106%; in the assay with SF-268 CNS, 101%; in the assay on SF-295 CNS, 96.9%; in the assay with SF-539 CNS it was 102%; in the assay with M14 melanoma it was 102%.
For `O=C(Nc1ccc(-c2ccnc(Nc3ccc(N4CCOCC4)cc3)n2)cc1)[C@@H]1CCCN1`, the growth with NCI-H226 lung is 48.6%; in the assay on NCI-H322M lung, 67.6%; in the assay on HOP-62 NSCLC it was 33.6%; in the assay on NCI-H460 lung, 50.7%; in the assay with HOP-92 NSCLC, 50.2%; in the assay with NCI-H522 lung, 48.3%. Moreover, the growth was 45% in the assay with A549/ATCC NSCLC; 40.3% with 786-0 renal; 44.6% in the assay with COLO 205 colon; 67.1% with DU-145 prostate; 16% in the assay on K-562 leukemia; 71.5% in the assay with MALME-3M melanoma. Also, the growth in the assay on MDA-MB-231 breast is 48.6%; in the assay on RXF 393 renal it was 5.11% (active); in the assay with SF-268 CNS, 55.6%; with SF-295 CNS it was 35.9%; in the assay with SF-539 CNS, 25.3%; in the assay on UACC-257 melanoma it was 16.8%. In addition, the growth in the assay with M14 melanoma was 51.7%.
`CO[C@H]1C[C@@H]2CC[C@@H](C)[C@@](O)(O2)C(=O)C(=O)N2CCCC[C@H]2C(=O)O[C@H]([C@H](C)C[C@@H]2CC[C@@H](OC(=O)C(C)(CO)CO)[C@H](OC)C2)CC(=O)[C@H](C)/C=C(\C)[C@@H](O)[C@@H](OC)C(=O)[C@H](C)C[C@H](C)\C=C/C=C/C=C/1C`: the growth with NCI-H226 lung is 34.3%; with NCI-H322M lung, 38.5%; with HOP-62 NSCLC, 21.8%; in the assay with NCI-H460 lung, 22.6%; in the assay with HOP-92 NSCLC, 9.36% (active); in the assay with NCI-H522 lung it was 22.7%. Also, the growth with A549/ATCC NSCLC was 22%; with 786-0 renal it was 26.2%; with COLO 205 colon, 28.5%; in the assay on DU-145 prostate it was 37.7%; in the assay on K-562 leukemia, 18.3%; in the assay with MALME-3M melanoma it was 24%. Also, the growth is 24.8% with MDA-MB-231 breast; -16.3% (active) with RXF 393 renal; 30.9% in the assay on SF-268 CNS; 13.6% with SF-295 CNS; 4.68% (active) in the assay with SF-539 CNS; 30.4% with UACC-257 melanoma. The growth in the assay with M14 melanoma is 32.3%.
For `CCN(CC)CCNc1ccc(N=Nc2cnc3ccccc3c2)c2ccccc12`, the growth was -73.6% (active) with NCI-H226 lung; 10.8% with NCI-H322M lung; -84.6% (active) in the assay with HOP-62 NSCLC; -78.8% (active) with NCI-H460 lung; -82.4% (active) in the assay with HOP-92 NSCLC; -87.2% (active) with NCI-H522 lung. Moreover, the growth with A549/ATCC NSCLC is -97.9% (active); with 786-0 renal, -87.9% (active); in the assay with COLO 205 colon, -82.2% (active); in the assay on DU-145 prostate, -85.1% (active); with MALME-3M melanoma, -56.5% (active); with MDA-MB-231 breast it was -87.6% (active). In addition, the growth is -77.7% (active) in the assay on SF-268 CNS, -53.9% (active) with SF-295 CNS, -97.4% (active) in the assay with SF-539 CNS and -67.3% (active) in the assay on M14 melanoma.
On to `NC(=O)c1n[nH]n2c1nc(=O)c1c3c(sc12)CCCC3`, for which the growth is 91.4% with NCI-H226 lung; 101% in the assay on NCI-H322M lung; 96.5% in the assay on HOP-62 NSCLC; 109% with NCI-H460 lung; 91.7% in the assay with HOP-92 NSCLC; 102% in the assay on NCI-H522 lung. In addition, the growth in the assay with A549/ATCC NSCLC was 92.7%; with 786-0 renal, 106%; with COLO 205 colon it was 103%; in the assay with DU-145 prostate it was 110%; with K-562 leukemia, 89.5%; with MALME-3M melanoma, 109%. The growth in the assay with MDA-MB-231 breast was 101%; with SF-268 CNS, 105%; in the assay with SF-295 CNS it was 102%; in the assay with SF-539 CNS, 102%; in the assay with M14 melanoma, 98%.
`C=CCC(=O)N[C@H](/C=C/C(=O)O)Cc1ccc(-c2cc(Cl)cc(Cl)c2)cc1`: the growth was 86.2% with NCI-H226 lung; 101% in the assay with NCI-H322M lung; 82% with HOP-62 NSCLC; 99.6% with NCI-H460 lung; 96.4% with HOP-92 NSCLC; 70.7% with NCI-H522 lung. For the same compound, the growth was 76.9% with A549/ATCC NSCLC; 98.4% in the assay with 786-0 renal; 95.7% in the assay with COLO 205 colon; 106% in the assay on DU-145 prostate; 96.7% in the assay on K-562 leukemia; 99.9% in the assay on MALME-3M melanoma. The growth with MDA-MB-231 breast is 97.9%; in the assay with SF-268 CNS, 98.7%; with SF-295 CNS, 101%; in the assay on SF-539 CNS, 94.6%; with M14 melanoma, 92.2%.
Turning to `CN1CCN(c2ccc(C(=O)Nc3n[nH]c4ccc(Cc5cc(F)cc(F)c5)cc34)c(NC3CCOCC3)c2)CC1`, the growth with NCI-H226 lung is -5.76% (active); in the assay on NCI-H322M lung, 33.8%; with HOP-62 NSCLC, -34.8% (active); in the assay with NCI-H460 lung, -80.3% (active); in the assay with HOP-92 NSCLC it was -68.6% (active); with NCI-H522 lung, -70.6% (active). For the same compound, the growth with A549/ATCC NSCLC was -51.7% (active); in the assay with 786-0 renal, -95.1% (active); in the assay on COLO 205 colon, -73.6% (active); with DU-145 prostate, 19.7%; in the assay on K-562 leukemia, -47.8% (active); in the assay with MALME-3M melanoma it was -83.4% (active). The growth in the assay with MDA-MB-231 breast was -68.7% (active); with RXF 393 renal it was -90.5% (active); in the assay on SF-268 CNS, -60.5% (active); in the assay with SF-295 CNS, -70.4% (active); with SF-539 CNS, -92.4% (active); with UACC-257 melanoma, -85.4% (active). In addition, the growth with M14 melanoma was -79.7% (active).
Regarding `CCCNC(=O)c1cn2ncnc(Nc3cc(C(=O)NC4CC4)ccc3C)c2c1C`, the growth in the assay on NCI-H322M lung is 47.5%; in the assay with HOP-62 NSCLC it was 81.1%; in the assay on NCI-H460 lung, 66.8%; in the assay with HOP-92 NSCLC it was 74.6%; in the assay on NCI-H522 lung it was 79.1%; in the assay with A549/ATCC NSCLC, 63.3%. For the same compound, the growth is 99% in the assay with 786-0 renal; 88.9% in the assay on COLO 205 colon; 103% in the assay with DU-145 prostate; 85% in the assay with K-562 leukemia; 3.42% (active) in the assay on MALME-3M melanoma; 79.2% in the assay on MDA-MB-231 breast. Moreover, the growth in the assay with RXF 393 renal is 40%; in the assay on SF-268 CNS, 88%; in the assay with SF-295 CNS, 79.5%; in the assay with SF-539 CNS it was 77.3%; in the assay on UACC-257 melanoma, 65.6%; in the assay with M14 melanoma, 92.4%.
